# Measurements published in PubChem BioAssay AID828 (The Scripps Research Institute Molecular Screening Center, 2007).
# Among all 140,000 compounds or so, about 550 (0.39%) were called active. Rule as the data show it: active = inhibition above about 27%; inactive = the rest. Only a selection was taken, and actives are over-represented in it overall.
# Target: Galanin receptor type 2 (Homo sapiens) (UniProt O43603)
# Test: blockers of human galanin receptor 2 – cell-based, primary screen (AID 828);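 also: cells stimulated with galanin 1-16 at roughly its EC80; 0% = agonist challenge control and 100% = basal control without agonist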
# Settings: GALR2-expressing cells, antagonist mode; at 4 µM; stronger effect = higher value
# Galanin receptor type 2 (Homo sapiens), sequence (O43603 whole entry, looked up): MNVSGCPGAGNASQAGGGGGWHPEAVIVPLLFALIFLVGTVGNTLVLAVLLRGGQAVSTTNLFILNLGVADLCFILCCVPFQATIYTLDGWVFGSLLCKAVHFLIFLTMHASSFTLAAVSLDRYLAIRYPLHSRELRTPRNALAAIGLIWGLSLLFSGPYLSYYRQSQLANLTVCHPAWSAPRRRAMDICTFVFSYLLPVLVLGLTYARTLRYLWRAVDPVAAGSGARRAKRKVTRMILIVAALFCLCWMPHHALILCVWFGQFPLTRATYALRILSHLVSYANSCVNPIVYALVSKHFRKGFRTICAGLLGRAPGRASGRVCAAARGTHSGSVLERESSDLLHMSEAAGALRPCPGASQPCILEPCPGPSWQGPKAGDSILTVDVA
row,SMILES,inhibition
1,CS(=O)(=O)N(CC(=O)Nc1ccc(Cl)c(Cl)c1)C1CCCCC1,-3.02% (inactive)
2,CN(c1ccccc1)S(=O)(=O)c1cccc(NC(=O)Cc2c(F)cccc2Cl)c1,6.13% (inactive)
3,O=C(/C=C/c1ccccc1)Nc1nnc(SCC(=O)c2ccc3ccccc3c2)s1,-9.23% (inactive)
4,COC(=O)c1cc(NC(=O)Cc2ccccc2[N+](=O)[O-])ccc1Cl,16.4% (inactive)
5,CCOC(=O)C1=C(C)NC(=S)NC1c1cccs1 (stereo unspecified),-4.54% (inactive)
6,CCCSc1nc2[nH]ncc2c(=O)[nH]1,-7.72% (inactive)
7,O=C(CSC(=S)N1CCOCC1)c1ccccc1,5.48% (inactive)
8,O=C(N/N=C/c1ccccn1)C12CC3CC(CC(C3)C1)C2,-0.89% (inactive)
9,Nc1nc(CC(=O)CSc2ccc(Cl)cc2)nc(Nc2ccc(F)cc2)n1,5.35% (inactive)
10,COc1ccccc1N1N=C(c2cccs2)CC1c1ccccc1 (stereo unspecified),32.5% (active)
11,Cc1nn(-c2ccccc2)c(-n2cccc2)c1C(=O)O,8.6% (inactive)
12,Cc1ccc(Nc2nc(CSc3nnc(-c4ccncc4)n3-c3ccccc3C)cs2)cc1,-7.55% (inactive)
13,CC1CN(C(=S)SCC(=O)c2ccccc2)CC(C)O1 (stereo unspecified),-1.6% (inactive)
14,COc1cc(C(=O)NCc2nnc(SCC(=O)Nc3nc4ccc(C)cc4s3)o2)cc(OC)c1OC,-19.9% (inactive)
15,CCCN(CCC)C(=S)Nc1cc(C(=O)OC)ccc1C(=O)OC,0.52% (inactive)
16,COc1ccc(N(C(=O)c2ccc(C)cc2)S(=O)(=O)c2cccs2)cc1,5.74% (inactive)
17,COC(=O)C(NC(=O)c1ccc(OC)cc1)(Nc1ncc(S(=O)(=O)c2ccc([N+](=O)[O-])cc2)s1)C(F)(F)F (stereo unspecified),-4.68% (inactive)
18,COc1ccc(/C=C2/C(=O)OCc3cc(OC)c(OC)cc32)c(OC)c1,2.64% (inactive)
19,O=C1CCCN1CCCNc1ncnc2c1[nH]c1ccccc12,22.8% (inactive)
20,O=C(Nn1c(SCc2ccc([N+](=O)[O-])cc2)nc2ccccc2c1=O)c1ccc(F)cc1,-6.11% (inactive)
21,Nc1nc(SCC(=O)NCCN2CCOCC2)nc2sc3c(c12)CCC3,15.2% (inactive)
22,COC(=O)c1ccccc1SC1CC(=O)N(c2cccc(C)c2)C1=O (stereo unspecified),10.2% (inactive)
23,N#Cc1cccc(NC(=O)COC(=O)c2ccccc2C(=O)c2ccc(Cl)c([N+](=O)[O-])c2)c1,68.1% (active)

row,SMILES,inhibition
1,COc1cccc(NC(=O)Cc2ccc(C)cc2)c1,4.68% (inactive)
2,Cc1cccc(C(=O)NCC(=O)OCC(=O)N2CC3(C)CC2CC(C)(C)C3)c1 (stereo unspecified),1.61% (inactive)
3,CC1(C)CC(=O)C/C(=N\NC(=O)c2cccs2)C1,9.6% (inactive)
4,O=C(Nc1ccccc1)c1nnsc1S(=O)(=O)c1ccc(Cl)cc1,42.4% (active)
5,O=c1c2c(ncn1Cc1ccccc1)nc1n2CCC1,11.2% (inactive)
6,COc1ccc(-c2cc(C(=O)NC(Cc3c[nH]c4ccccc34)C(=O)O)c(C)o2)cc1OC (stereo unspecified),2.65% (inactive)
7,Cc1cc(C(=O)COc2ccccc2[N+](=O)[O-])c(C)n1-c1cccc(S(=O)(=O)N2CCOCC2)c1,-3.23% (inactive)
8,O=[N+]([O-])c1ccc(N2CCN(S(=O)(=O)c3ccccc3)CC2)cc1N1CCc2ccccc2C1,1.38% (inactive)
9,CCCOC(=O)c1c(NC(=O)c2cnn3c2NC(c2ccccc2)CC3C(F)(F)F)sc2c1CCCC2 (stereo unspecified),-6.74% (inactive)
10,O=S(=O)(/N=C(/Nc1ccccc1)c1ccccc1)c1cccs1,-10.3% (inactive)
11,COc1cccc(-c2ccc(C#N)c(SCC(=O)NCCc3ccc(Cl)cc3)n2)c1,6.63% (inactive)
12,Cc1ccc(-n2nc(C)c(/C=N/NC(=O)c3cccs3)c2Cl)cc1,-3.43% (inactive)
13,COc1ccc(C)cc1NC(=O)c1[nH]c(C)c(C(C)=O)c1C,27.2% (active)
14,C=CCNC(=S)NNC(=O)c1ccc(Br)o1,0.37% (inactive)
15,O=C(/C=C\c1cn(-c2ccccc2)nc1-c1cccs1)N1CCOCC1,13.8% (inactive)
16,FC(F)(F)c1cnc(Oc2ccccc2-c2nnc(-c3ccc(Cl)cc3)o2)c(Cl)c1,99.8% (active)
17,COCC(C)NC(=O)c1ccc(-n2nc(C(F)(F)F)cc2-c2cccs2)cc1 (stereo unspecified),-1.6% (inactive)
18,O=[N+]([O-])c1ccccc1SNc1ccccn1,0.95% (inactive)
19,COc1ccc([N+](=O)[O-])cc1NC(=O)c1ccc(N(Cc2ccccc2C)S(C)(=O)=O)cc1,10.8% (inactive)
20,N=C1C(=O)OCC1c1ccccc1NC(=O)CN1CCCCC1 (stereo unspecified),0.12% (inactive)
21,Cc1ccc(-n2c(C)cc(C(=O)CSc3nnc4ccccn34)c2C)cc1,3.5% (inactive)
22,Cc1ccc(C(=O)N2CC(=O)Nc3ccccc32)o1,-5.68% (inactive)
23,CCCCN(CC)C(=O)c1ccc2c(c1)OCO2,-4.88% (inactive)

row,SMILES,inhibition
1,CCn1c(=O)cc(SCC(=O)NCCC2=CCCCC2)c2ccccc21,-16% (inactive)
2,CCN1CN(Cc2ccccc2)CNC1=S,3.98% (inactive)
3,CCOC(=O)C1(S(=O)(=O)c2ccccc2)CCN(Cc2ccccc2)CC1,-2.88% (inactive)
4,CCOC(=O)c1c(NC(=S)NC(=O)/C=C/c2cccs2)sc(C)c1C,-8.3% (inactive)
5,CCCn1nc(C(=O)Nc2ccc3nc(C)sc3c2)c2ccccc2c1=O,-3.02% (inactive)
6,COc1ccc(/C=N/OCC(=O)N(Cc2ccccc2)c2ccccc2C(=O)O)cc1,2.54% (inactive)
7,O=C(CSc1nc2ccc([N+](=O)[O-])cc2[nH]1)c1ccc(Cl)cc1,5.51% (inactive)
8,CCc1ccc2c(c1)C1(NN=C(c3ccccc3)S1)C(=O)N2 (stereo unspecified),28.2% (active)
9,O=C1C2C3C=CC(C4CC34)C2C(=O)N1c1nccs1 (stereo unspecified),-7.75% (inactive)
10,CNC(=O)/C(C#N)=C/c1c(F)cccc1Cl,20.6% (inactive)
11,c1ccc2[nH]c(-c3nc4ccccc4[nH]3)nc2c1,35.5% (active)
12,CC(=O)Nc1ccc(NC(=O)C(C)OC(=O)c2ccccc2C(=O)c2ccc(Cl)c([N+](=O)[O-])c2)cc1 (stereo unspecified),25.8% (inactive)
13,COc1ccc(Nc2nc(NCc3ccco3)nc(N/N=C/c3ccccc3Cl)n2)cc1,-5.3% (inactive)
14,COc1ccc(NC(=O)COC(=O)c2ccc(NS(=O)(=O)/C=C/c3ccccc3)cc2)cc1,9.83% (inactive)
15,Cc1cc(C)nc(SC2CCCCC2NS(=O)(=O)c2ccc(Cl)cc2)n1 (stereo unspecified),-14.2% (inactive)
16,O=C(COc1cccc(F)c1)Oc1ccc(C(=O)c2ccccc2)cc1,5.19% (inactive)
17,O=[N+]([O-])c1cc(S(=O)(=O)N2CCCC2)ccc1NN=C1CCCC1,-1.82% (inactive)
18,CCCCN(C)CCC(=O)Nc1ccc(Cl)cc1,9.01% (inactive)
19,O=C(Nc1ccc2c(c1)OCO2)c1ccc(N2C(=O)c3ccccc3C2=O)cc1,-3% (inactive)
20,O=C(Nc1ccc(Cl)cc1)c1ccsn1,12.1% (inactive)
21,Cc1cc(C)c(C#N)c(SCC(=O)NN2CC(=O)N(c3ccccc3F)CC2=O)n1,12.2% (inactive)
22,COc1ccc(/C=C/C(=O)Nc2ccc3c(c2)OCCO3)cc1OC,12.7% (inactive)
23,COc1ccc(C)cc1S(=O)(=O)N(CC(=O)Nc1cccc([N+](=O)[O-])c1)c1ccc(C)cc1,-2.05% (inactive)

row,SMILES,inhibition
1,CN(C)c1ccc(-n2cccc2/C=N/n2cnnc2)cc1,0.57% (inactive)
2,CC(C)(C)NCCCOc1ccc(Cl)cc1C(C)(C)C,-7.15% (inactive)
3,O=C(CCc1[nH]c2ccccc2c1Sc1ccccc1)N(CCO)CCO,-2.04% (inactive)
4,CCOC(=O)/C(N=Nc1cc(C(=O)O)cc(C(=O)O)c1)=C(\O)CCl,-4.09% (inactive)
5,CSc1ccccc1-c1nnc(-c2ccc(Cl)cc2)o1,14.1% (inactive)
6,CCOC(=O)/C(=N\Nc1cc(Cl)ccc1Cl)N1CCN(C)CC1,-4.67% (inactive)
7,COc1ccc(Cl)cc1NC(=O)[C@@H]1CCCN1C(=O)c1cccs1,-3.13% (inactive)
8,COc1ccc(-c2nn(C)c(=O)c3ccccc23)cc1NC(=O)COc1ccccc1,2.22% (inactive)
9,Cc1cc(N2CCN(Cc3ccc4c(c3)OCO4)CC2)n2ncnc2n1,-5.12% (inactive)
10,CCN1CCCC1CNc1ncnc2c1[nH]c1ccc(F)cc12 (stereo unspecified),13.1% (inactive)
11,CC(Sc1nc(-c2ccccc2)cc(C(F)(F)F)n1)C(=O)Nc1ccc2c(c1)OCO2 (stereo unspecified),0.9% (inactive)
12,O=C(NCCc1ccccc1)C1CCC(Cn2c(=O)c3ccccc3n(Cc3cccnc3)c2=O)CC1 (stereo unspecified),-3.73% (inactive)
13,COc1ccc(OC)c(/C=C/C(=O)OCC(=O)Nc2ccc3c(c2)OCCO3)c1,4.33% (inactive)
14,COc1ccc(NC(=O)CN(Cc2ccccc2)S(C)(=O)=O)cc1OC,-9.1% (inactive)
15,Cc1ccc(S(=O)(=O)/N=S(\C)C(C)C)cc1 (stereo unspecified),0.24% (inactive)
16,CCCc1nc2c([nH]1)C(c1cccnc1)C(C#N)=C(N)O2 (stereo unspecified),1.63% (inactive)
17,Cc1cc(-c2n[nH]c(=S)n2/N=C/C(Br)=C/c2ccccc2)n[nH]1,34.7% (active)
18,CC(C)(C)N(Cc1ccccc1)C(=O)COC(=O)CCc1c[nH]c2ccccc12,1.11% (inactive)
19,CC1=C/C(=N\OS(=O)(=O)c2ccccc2)C=CC1=O,53.5% (active)
20,CC(Cc1cccs1)NC(=O)c1cccc(Cl)c1 (stereo unspecified),3.36% (inactive)
21,Cc1cc(C(=O)COC(=O)CNC(=O)c2ccc(F)cc2)c(C)n1Cc1ccco1,3.46% (inactive)
22,CC[C@H]1CN2CCc3cc(OC)c(OC)cc3[C@@H]2C[C@@H]1C[C@H]1NCCc2cc(OC)c(OC)cc21,95% (active)
